# Test results reported in PubChem BioAssay (Tox21).
# Values without a mark were called inactive. Results filed as inconclusive are left out. A call without a number means that no potency is given here. Active and inactive are the calls of the source. Unless noted, calls follow the shape of the full dose curve.
# Experiments:
# [1] = Nuclear factor erythroid 2-related factor 2/antioxidant responsive element (Nrf2/ARE) small molecule agonists: qHTS cell viability counter screen in human keratinocytes (AID 1919968; active = well fitted curve in the direction sought with a large enough effect in the repeat runs; an effect the other way counts as inactive or inconclusive; also: nearly all actives have a fitted effect of over 55% in size; also: potency is read from the fitted curve at half-maximal effect)
# Procedure, shortened: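 KeratinoSens cells (HaCaT keratinocytes stably carrying an ARE-luciferase reporter) were seeded at 1,500 cells/well and rested 5 h at 37 C/5% CO2. They were then exposed to compounds in DMSO for 23 h. Viability was read by CellTiter-Fluor fluorescence after 1 h.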
# [2] = Nuclear factor erythroid 2-related factor 2/antioxidant responsive element (Nrf2/ARE) small molecule agonists: luciferase reporter gene qHTS assay in human keratinocytes (AID 1919969); also: nearly all actives have a fitted effect of over 35% in size; also: potency is read from the fitted curve at half-maximal effect
# [3] = target: KiSS-1 receptor (Homo sapiens) (UniProt Q969F8); assay: Human kisspeptin (KISS1R) small molecule agonists, calcium flux assay in KISS1R-HEK293 cells (AID 1920064; active = well fitted curve in the direction sought with a large enough effect in the repeat runs; an effect the other way counts as inactive or inconclusive)
# Sequence of KiSS-1 receptor (Homo sapiens) (Q969F8 whole entry, looked up): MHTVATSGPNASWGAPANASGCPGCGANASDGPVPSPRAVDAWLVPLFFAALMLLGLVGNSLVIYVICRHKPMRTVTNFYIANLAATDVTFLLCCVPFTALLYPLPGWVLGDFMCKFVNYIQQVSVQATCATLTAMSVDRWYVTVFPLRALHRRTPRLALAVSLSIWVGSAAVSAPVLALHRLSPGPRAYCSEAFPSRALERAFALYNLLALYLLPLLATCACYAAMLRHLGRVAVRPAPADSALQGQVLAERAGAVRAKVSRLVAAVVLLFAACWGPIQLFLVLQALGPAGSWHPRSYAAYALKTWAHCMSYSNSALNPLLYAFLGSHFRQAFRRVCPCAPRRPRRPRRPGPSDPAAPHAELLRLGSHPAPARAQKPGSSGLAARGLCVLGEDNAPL
# Procedure, shortened: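 HEK293 cells stably expressing human KISS1R were plated 18 h at 37 °C, loaded with calcium dye for 1 h at 37 °C, then given compound by pin tool. Fluorescence (Ex/Em 480/540) was read kinetically for 3 min.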
# [4] = G protein-coupled receptor (GPCR) small molecule agonists, calcium flux assay: HEK293 wild type cell line counter screen (AID 1920065)
# Procedure, shortened: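 Cells were plated and cultured 18 h at 37 C/5% CO2, then loaded with calcium dye for 1 h at 37 C. Compounds in DMSO were pin-transferred in agonist mode, and fluorescence (Ex/Em 480/540) was read kinetically for 3 min at 1 s intervals.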
# [5] = p53 small molecule agonists, cell-based qHTS assay with human liver microsomes (AID 1963577);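 also: p53 response element beta-lactamase reporter cells with liver microsomes plus NADPH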
# Procedure, shortened: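 In this qHTS, p53 response-element beta-lactamase cells receive test compound together with a microsome/NADPH activating system (0.5 mg/mL final each) and are incubated 16 h at 37 C before LiveBLAzer fluorescence detection.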
# [6] = p53 small molecule agonists, cell-based qHTS assay with rat liver microsomes (AID 1963578)
# Procedure, shortened: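 Agonist mode in p53RE-bla reporter cells, with compounds co-incubated 16 h at 37 C alongside 0.5 mg/mL rat liver microsomes and 0.5 mg/mL NADPH (final), followed by a 2 h LiveBLAzer detection step.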
# [7] = p53 small molecule agonists, cell-based qHTS assay with human liver microsomes: qHTS cell viability counter screen (AID 1963579); also: nearly all actives have a fitted effect of over 45% in size; also: potency is read from the fitted curve at half-maximal effect
# Procedure, shortened: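 Metabolically activated exposure: compounds, human liver microsomes and NADPH (0.5 mg/mL final apiece) were added to p53RE-bla cells seeded 5 h earlier, left 16 h at 37 C, and then assessed for viability by CellTiter-Glo luminescence.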
# [8] = p53 small molecule agonists, cell-based qHTS assay with rat liver microsomes: qHTS cell viability counter screen (AID 1963580); also: nearly all actives have a fitted effect of over 45% in size; also: potency is read from the fitted curve at half-maximal effect
# Procedure, shortened: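 HCT-116 p53RE-bla, 4,000 cells/well, 5 h pre-incubation; cpd + rat liver microsomes 0.5 mg/mL + NADPH 0.5 mg/mL (final); 16 h, 37 C; CellTiter-Glo, 30 min RT; luminescence.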
# [9] = p53 small molecule agonists, cell-based qHTS assay: qHTS cell viability counter screen (AID 1963581); also: nearly all actives have a fitted effect of over 45% in size; also: potency is read from the fitted curve at half-maximal effect
# Procedure, shortened: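 p53RE-bla HCT-116 cells were exposed to compounds for 16 h at 37 C; after the beta-lactamase FRET read in the same wells, CellTiter-Glo was added and luminescence (intracellular ATP) read after 30 min at room temperature.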
# [10] = target: 5-hydroxytryptamine receptor 2A (Homo sapiens) (UniProt P28223); assay: 5-hydroxytryptamine receptor 2A (HTR2A) small molecule agonists, cell-based qHTS assay (AID 1963587); also: nearly all actives have a fitted effect of over 30% in size; also: potency is read from the fitted curve at half-maximal effect
# Sequence of 5-hydroxytryptamine receptor 2A (Homo sapiens) (P28223 whole entry, looked up): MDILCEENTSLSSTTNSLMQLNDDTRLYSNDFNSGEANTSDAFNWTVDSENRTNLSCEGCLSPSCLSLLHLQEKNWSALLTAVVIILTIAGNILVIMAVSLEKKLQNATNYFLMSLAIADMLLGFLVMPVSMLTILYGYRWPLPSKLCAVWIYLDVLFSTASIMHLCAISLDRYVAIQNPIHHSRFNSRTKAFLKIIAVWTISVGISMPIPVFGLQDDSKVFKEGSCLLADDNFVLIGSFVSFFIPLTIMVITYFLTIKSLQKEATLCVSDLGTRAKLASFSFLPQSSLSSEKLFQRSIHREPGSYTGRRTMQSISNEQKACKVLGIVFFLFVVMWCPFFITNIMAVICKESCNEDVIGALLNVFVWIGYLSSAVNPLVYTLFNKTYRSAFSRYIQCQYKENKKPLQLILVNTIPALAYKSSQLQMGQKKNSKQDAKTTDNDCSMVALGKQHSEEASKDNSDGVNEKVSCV
# Procedure, shortened: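 Kinetic calcium-flux fluorescence (2 min, 1 sec intervals) after compound addition in agonist mode. HTR2A-CHO cells were cultured 18 h, then dye-loaded 1 h at 37 C.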
# [11] = target: Muscarinic acetylcholine receptor M1 (Homo sapiens) (UniProt P11229); assay: Cholinergic receptor muscarinic 1 (CHRM1) small molecule antagonists, cell-based qHTS assay (AID 1963588); also: nearly all actives have a fitted effect of over 40% in size
# Sequence of Muscarinic acetylcholine receptor M1 (Homo sapiens) (P11229 whole entry, looked up): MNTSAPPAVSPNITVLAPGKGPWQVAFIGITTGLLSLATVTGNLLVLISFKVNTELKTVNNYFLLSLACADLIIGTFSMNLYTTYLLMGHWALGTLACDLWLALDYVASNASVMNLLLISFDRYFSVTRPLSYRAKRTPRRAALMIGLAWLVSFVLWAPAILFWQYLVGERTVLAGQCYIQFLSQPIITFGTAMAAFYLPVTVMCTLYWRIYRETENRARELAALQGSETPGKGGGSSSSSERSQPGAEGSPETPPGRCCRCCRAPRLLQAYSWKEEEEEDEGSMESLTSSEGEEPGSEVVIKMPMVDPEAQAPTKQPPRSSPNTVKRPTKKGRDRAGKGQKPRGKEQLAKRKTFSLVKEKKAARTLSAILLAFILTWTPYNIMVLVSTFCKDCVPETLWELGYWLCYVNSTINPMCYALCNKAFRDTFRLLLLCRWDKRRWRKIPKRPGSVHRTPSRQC
# Procedure, shortened: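 CHRM1-CHO calcium-flux assay, antagonist mode. Cells were seeded 18 h, dye-loaded 1 h at 37 C and given compound for 5 min at RT, then acetylcholine was added at 50nM. FDSS fluorescence was read 3 min; 15 concentrations, three runs.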
# [12] = target: Muscarinic acetylcholine receptor M1 (Homo sapiens) (UniProt P11229); assay: Cholinergic receptor muscarinic 1 (CHRM1) small molecule agonists, cell-based qHTS assay (AID 1963589); also: nearly all actives have a fitted effect of over 35% in size; also: potency is read from the fitted curve at half-maximal effect
# Procedure, shortened: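 CHO cells stably expressing human CHRM1, seeded 18 h at 37 C/5% CO2, dye-loaded 1 h at 37 C, then given compound in agonist mode; intracellular calcium fluorescence read kinetically at 1 s intervals. Fifteen concentrations, three independent runs.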
# [13] = target: Beta-2 adrenergic receptor (Homo sapiens) (UniProt P07550); assay: Adrenergic beta2 receptor (ADRB2) small molecule antagonists, cell-based qHTS assay (AID 1963592); also: series mostly up to about 92 µM; nearly all actives have a fitted effect of over 50% in size
# Sequence of Beta-2 adrenergic receptor (Homo sapiens) (P07550 whole entry, looked up): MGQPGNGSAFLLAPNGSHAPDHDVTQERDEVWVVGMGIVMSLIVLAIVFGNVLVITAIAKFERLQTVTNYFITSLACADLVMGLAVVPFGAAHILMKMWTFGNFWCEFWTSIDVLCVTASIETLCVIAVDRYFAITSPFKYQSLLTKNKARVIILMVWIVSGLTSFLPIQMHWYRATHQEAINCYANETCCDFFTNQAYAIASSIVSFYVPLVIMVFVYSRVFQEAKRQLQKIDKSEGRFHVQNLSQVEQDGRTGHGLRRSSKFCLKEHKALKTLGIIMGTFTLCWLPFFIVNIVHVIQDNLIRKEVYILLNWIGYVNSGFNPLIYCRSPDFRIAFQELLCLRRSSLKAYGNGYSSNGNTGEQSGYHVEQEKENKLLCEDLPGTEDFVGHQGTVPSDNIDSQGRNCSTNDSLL
# Procedure, shortened: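 Cells (CHO, stable ADRB2 overexpression) incubated 18-20hr at 37C; compounds added from DMSO; agonist mix (1nM isoproterenol, 100uM IBMX, 25uM Ro-20-1724) added; 0.5hr RT; d2-cAMP and anti-cAMP-cryptate added; 1hr RT; 665/615 nm read.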
# [14] = target: D(2) dopamine receptor (Homo sapiens) (UniProt P14416); assay: Dopamine D2 receptor (DRD2) small molecule antagonists, cell-based qHTS assay (AID 1963595; active = well fitted inhibition curve with a large enough effect in the signal ratio in the repeat runs, with a control signal flat; the % refers to the signal ratio; also: potency is read from the fitted curve at half-maximal effect)
# Sequence of D(2) dopamine receptor (Homo sapiens) (P14416 whole entry, looked up): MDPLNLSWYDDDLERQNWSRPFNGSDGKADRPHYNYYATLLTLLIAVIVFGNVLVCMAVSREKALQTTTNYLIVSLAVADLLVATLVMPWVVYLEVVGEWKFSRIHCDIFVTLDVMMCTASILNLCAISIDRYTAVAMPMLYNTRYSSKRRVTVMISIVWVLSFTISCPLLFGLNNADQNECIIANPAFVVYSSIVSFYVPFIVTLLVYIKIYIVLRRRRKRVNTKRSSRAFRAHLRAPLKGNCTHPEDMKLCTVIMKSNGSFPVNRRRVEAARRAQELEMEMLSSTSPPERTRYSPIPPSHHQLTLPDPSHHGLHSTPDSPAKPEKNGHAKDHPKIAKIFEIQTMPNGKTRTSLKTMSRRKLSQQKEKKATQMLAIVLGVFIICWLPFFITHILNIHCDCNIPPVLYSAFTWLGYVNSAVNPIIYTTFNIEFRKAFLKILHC
# Procedure, shortened: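 Antagonism was scored as restored cAMP in HEK293-DRD2 cells. These cells were stimulated with 200 nM NKH477 and 12 nM quinpirole for 30 min at room temperature, in the presence of 0.1 mM Ro20-1724.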
# [15] = target: Gonadotropin-releasing hormone receptor (Homo sapiens) (UniProt P30968); assay: Human gonadotropin-releasing hormone receptor (GnRHR) small molecule agonists, calcium flux assay in GnRHR-HEK293 cells (AID 1920063); also: nearly all actives have a fitted effect of over 35% in size
# Sequence of Gonadotropin-releasing hormone receptor (Homo sapiens) (P30968 whole entry, looked up): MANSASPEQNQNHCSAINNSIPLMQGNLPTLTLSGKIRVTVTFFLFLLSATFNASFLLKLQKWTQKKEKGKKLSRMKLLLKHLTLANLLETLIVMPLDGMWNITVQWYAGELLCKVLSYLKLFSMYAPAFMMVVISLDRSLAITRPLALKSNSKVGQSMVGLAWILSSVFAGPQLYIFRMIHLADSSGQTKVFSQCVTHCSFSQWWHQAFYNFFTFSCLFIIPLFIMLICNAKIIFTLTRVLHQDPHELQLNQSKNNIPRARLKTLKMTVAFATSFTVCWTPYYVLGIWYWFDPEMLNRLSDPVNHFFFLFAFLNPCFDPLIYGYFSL
# Procedure, shortened: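 HEK293 cells stably expressing human GnRHR were plated 18 h at 37 °C, loaded with calcium dye 1 h at 37 °C, then given compound in agonist mode; fluorescence (Ex/Em 480/540) read kinetically for 3 min at 1 s intervals.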
# [16] = p53 small molecule agonists, cell-based qHTS assay (AID 1963582; active = well fitted activation curve with a large enough effect in the signal ratio in the repeat runs, not every such curve was filed as active; the % refers to the signal ratio)
# Procedure, shortened: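 p53RE-bla beta-lactamase reporter cells rested 5 h at 37 C/5% CO2, then received compounds in DMSO by pin transfer and were incubated 16 h at 37 C. LiveBLAzer B/G FRET substrate was loaded for 2 h at room temperature before fluorescence reading.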
# [17] = cAMP Responsive Elements (CRE) small molecule antagonists, cell-based qHTS assay (AID 1963591; active = well fitted inhibition curve with a large enough effect in the signal ratio in the repeat runs, not every such curve was filed as active; the % refers to the signal ratio)
# Procedure, shortened: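 CRE-bla HEK293T cells were plated 18 h at 37 °C/5% CO2, pinned with compound in DMSO, then stimulated with NKH477 at 0.25 uM final for 3 h. LiveBLAzer B/G FRET substrate was added and plates incubated 2 h at room temperature.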
# [18] = target: D(2) dopamine receptor (Homo sapiens) (UniProt P14416); assay: Dopamine D2 receptor (DRD2) small molecule agonists, cell-based qHTS assay (AID 1963594); also: nearly all actives have a fitted effect of over 35% in size
# Procedure, shortened: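 cAMP accumulation in DRD2-HEK293 cells measured by HTRF after 1 h detection; compounds added 10 min before NKH477 (200nM […]) forskolin-analogue stimulation, 30 min at room temperature, with Ro20-1724 present at 0.1 mM final.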
# [19] = cAMP Responsive Elements (CRE) small molecule agonists, cell-based qHTS assay (AID 1963590)
# Procedure, shortened: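 CRE-bla HEK 293T cells in DMEM with 10% dialyzed FBS, NEAA, pyruvate and 25 mM HEPES were plated 18 h at 37 C/5% CO2, then exposed to compounds in DMSO for 3 h before LiveBLAzer B/G FRET substrate addition.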
# [20] = target: 5-hydroxytryptamine receptor 2A (Homo sapiens) (UniProt P28223); assay: 5-hydroxytryptamine receptor 2A (HTR2A) small molecule antagonists, cell-based qHTS assay (AID 1963586); also: nearly all actives have a fitted effect of over 45% in size; also: potency is read from the fitted curve at half-maximal effect
# Procedure, shortened: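 Antagonist-mode intracellular calcium assay: DOI (4 nM) added after 5 min compound pre-incubation at room temperature to dye-loaded HTR2A-CHO cells. Fluorescence followed for 3 min, sampled every second.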
Compound,Potency [1],Potency [2],Potency [3],Potency [4],Potency [5],Potency [6],Potency [7],Potency [8],Potency [9],Potency [10],Potency [11],Potency [12],Potency [13],Potency [14],Potency [15],Potency [16],Potency [17],Potency [18],Potency [19],Potency [20]
CCOC(=O)C(Cl)Cc1cc(-n2nc(C)n(C(F)F)c2=O)c(F)cc1Cl (stereo not drawn),inactive,inactive,inactive,inactive,inactive,inactive,inactive,inactive,inactive,inactive,inactive,inactive,inactive,inactive,,,,,,
ClC=C(Cl)Cl,inactive,inactive,,inactive,inactive,,inactive,inactive,inactive,,inactive,inactive,inactive,inactive,inactive,inactive,inactive,inactive,,
Cc1ccc(S(=O)(=O)N[C@@H](CCCCN)C(=O)CCl)cc1,inactive,inactive,,inactive,,,inactive,inactive,inactive,inactive,inactive,inactive,inactive,inactive,inactive,,,inactive,inactive,
O=C(CCl)C(Cl)Cl,19.5 µM (active),7.77 µM (active),,inactive,inactive,,,13 µM (active),inactive,inactive,inactive,inactive,inactive,inactive,inactive,,,inactive,,inactive
NCCc1cc(O)c(O)cc1O,inactive,inactive,,inactive,,,inactive,inactive,inactive,23.9 µM (active),inactive,inactive,inactive,inactive,inactive,,inactive,inactive,inactive,18.3 µM (active)
NP(N)(=O)NC(=O)c1ccc(F)cc1,inactive,inactive,,inactive,inactive,,inactive,inactive,inactive,inactive,,inactive,inactive,inactive,inactive,,inactive,inactive,inactive,
CC(C)[C@H](C(=O)OC(C#N)c1cccc(Oc2ccccc2)c1)c1ccc(OC(F)F)cc1 (stereo partly drawn),inactive,inactive,,inactive,inactive,,inactive,,inactive,inactive,inactive,,inactive,inactive,inactive,inactive,inactive,inactive,,inactive
CCC1(CC)C(=O)N=C(O)NC1=O,inactive,inactive,,,,,inactive,inactive,inactive,inactive,inactive,,inactive,inactive,inactive,,,inactive,inactive,inactive
CC(O)C(=O)[O][Hg][c]1ccccc1 (stereo not drawn),1.72 µM (active),0.864 µM (active),inactive,inactive,inactive,inactive,3.63 µM (active),8.14 µM (active),2.89 µM (active),,inactive,54.9 µM (active),,2.73 µM (active),,,,,,inactive
O=S(=O)(Cl)c1ccccc1,inactive,inactive,,,,,inactive,inactive,inactive,inactive,inactive,inactive,inactive,inactive,inactive,,inactive,inactive,inactive,inactive
CCOC(=O)NC(O)C(Cl)(Cl)Cl (stereo not drawn),inactive,inactive,,inactive,,,inactive,inactive,,inactive,inactive,inactive,inactive,inactive,inactive,,inactive,inactive,inactive,inactive
C[N+]1(CCF)[C@@H]2CC[C@H]1CC(OC(=O)C(O)(c1ccccc1)c1ccccc1)C2 (stereo partly drawn),inactive,inactive,inactive,inactive,inactive,inactive,inactive,inactive,inactive,inactive,,inactive,inactive,inactive,,inactive,,inactive,inactive,inactive
CCCCCCCCCCCCCC[P+](CCCCCC)(CCCCCC)CCCCCC (tested in a mixture with another compound),6.86 µM (active),inactive,,inactive,inactive,inactive,,16.2 µM (active),14.5 µM (active),inactive,inactive,inactive,inactive,54.5 µM (active),inactive,,,inactive,,inactive
Cc1cc(OC(=O)N(C)C)nn1C(=O)N(C)C,inactive,inactive,,inactive,,,inactive,inactive,inactive,inactive,inactive,,inactive,inactive,inactive,,inactive,inactive,inactive,inactive
CC1=NNC(=O)N(/N=C/c2cccnc2)C1,inactive,inactive,,inactive,,inactive,inactive,inactive,inactive,inactive,inactive,inactive,inactive,inactive,inactive,inactive,inactive,inactive,inactive,inactive
C=CCOC(=O)c1ccccc1N,inactive,6.15 µM (active),,inactive,,,,inactive,inactive,inactive,inactive,inactive,inactive,inactive,inactive,,,inactive,inactive,inactive
